Assay [1] in a line: antimalarial activity against Dd2 strain (AID 2302;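 active means growth inhibition above 50% at the single 2 µM test dose, taken to imply half-maximal potency below 2 µM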;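 further: 0% = DMSO untreated growth and 100% = chloroquine plus artemisinin killed control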). The conditions noted are these: P. falciparum Dd2 in RBCs, LDH growth readout, 72 h; at 2 µM; hits give high values.
Assay [2] in a line: HepG2 cytotoxicity, primary screen, cytotoxicity control for P. falciparum antimalarial project, cell-based, ATP luminescence (AID 2303;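 active means inhibition above 50%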;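 further: 0% = DMSO wells and 100% = digitonin-killed cells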). To be noted: HepG2 viability, 24-48 h, at 10 µM, hits give high values.
Assay [3] addresses L-lactate dehydrogenase (Plasmodium falciparum (isolate CDC / Honduras)) (UniProt Q27743). As to the kind of experiment: PfLDH activity inhibition – cell lysate, 3D7 strain, counter-screen for P. falciparum growth inhibition project (AID 2304).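 Further: 0% = vehicle and 100% = reference inhibitor.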 To be noted: P. falciparum 3D7 crude extract, LDH APAD/NBT absorbance; at 2 µM; hits give high values. (Counterscreens check selectivity or assay interference.)

A short description of assay [4]: inhibition of 3D7 malaria parasite growth – strain 3D7 (AID 2306).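 Further: 0% = DMSO wells and 100% = chloroquine plus artemisinin control wells.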 The conditions noted are these: P. falciparum 3D7 erythrocytic growth, LDH absorbance, 72 h; at 2 µM; hits give high values.
Assay [5] concerns the target Calcium-dependent protein kinase 1 (Plasmodium falciparum (isolate 3D7)) (UniProt P62344). In words: PfCDPK1 kinase inhibitors, biochemical, TCAMS library (AID 1159585; cut-off not given, nearly all actives have IC50 up to about 0.98 µM;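 further: inhibitors leave more ATP so luminescence rises with inhibition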). To be noted: recombinant PfCDPK1, Kinase-Glo ATP depletion luminescence. On the technique in general: Kinase-Glo reads ATP consumption through a luciferase reaction.
Assay [6] concerns the target Plasmodium falciparum protein kinase 6 (PK6, PF3D7_1337100) (UniProt Q8IDW1). As to the kind of experiment: PfPK6 kinase inhibitors, biochemical, TCAMS library (AID 1159586). To be noted: recombinant PfPK6, Kinase-Glo ATP depletion luminescence.
For assay [7], the target named is Protein kinase 7 (PK7), Plasmodium falciparum 3D7 (PF3D7_0213400) (UniProt Q7YTF7). In words: inhibition of Plasmodium PK7 catalytic activity – biochemical, TCAMS antimalarial set, Kinase-Glo luminescence (AID 1159587). To be noted: recombinant PfPK7, Kinase-Glo ATP depletion luminescence.
Protein kinase 7 (PK7), Plasmodium falciparum 3D7 (PF3D7_0213400), sequence (Q7YTF7 1-343): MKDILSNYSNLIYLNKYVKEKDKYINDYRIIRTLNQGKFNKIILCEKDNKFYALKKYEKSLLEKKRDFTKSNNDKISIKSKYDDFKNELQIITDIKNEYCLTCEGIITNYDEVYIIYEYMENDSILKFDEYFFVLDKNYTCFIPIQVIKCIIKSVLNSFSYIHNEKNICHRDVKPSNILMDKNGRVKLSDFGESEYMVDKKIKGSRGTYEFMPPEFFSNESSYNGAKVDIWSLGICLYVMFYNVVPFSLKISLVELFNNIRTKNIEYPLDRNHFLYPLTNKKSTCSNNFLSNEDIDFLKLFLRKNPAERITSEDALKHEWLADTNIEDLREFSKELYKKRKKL
For assay [8], the target named is Calcium-dependent protein kinase 4 (Plasmodium falciparum (isolate 3D7)) (UniProt Q8IBS5). In words: PfCDPK4 kinase inhibitors, biochemical, TCAMS library (AID 1159588; cut-off not given, nearly all actives have IC50 up to about 0.91 µM). To be noted: recombinant PfCDPK4, Kinase-Glo ATP depletion luminescence.
Calcium-dependent protein kinase 4 (Plasmodium falciparum (isolate 3D7)), sequence (Q8IBS5 whole entry, looked up): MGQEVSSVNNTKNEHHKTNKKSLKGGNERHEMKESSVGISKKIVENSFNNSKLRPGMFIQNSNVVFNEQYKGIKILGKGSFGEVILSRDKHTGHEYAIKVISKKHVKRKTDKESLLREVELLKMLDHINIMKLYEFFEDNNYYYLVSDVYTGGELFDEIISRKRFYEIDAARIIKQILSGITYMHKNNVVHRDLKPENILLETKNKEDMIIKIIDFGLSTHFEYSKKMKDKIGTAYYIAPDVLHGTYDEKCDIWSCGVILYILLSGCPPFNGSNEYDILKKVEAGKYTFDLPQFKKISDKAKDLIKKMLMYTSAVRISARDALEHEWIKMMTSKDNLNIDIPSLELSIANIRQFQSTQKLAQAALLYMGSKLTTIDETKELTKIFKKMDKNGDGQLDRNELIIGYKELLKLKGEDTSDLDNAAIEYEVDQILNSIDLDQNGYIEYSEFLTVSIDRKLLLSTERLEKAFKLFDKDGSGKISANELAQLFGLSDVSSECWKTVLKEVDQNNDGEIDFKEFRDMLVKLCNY

The record followed here is PubChem BioAssay.

Unmarked numbers belong to inactive results. For part of these data: Measured potencies and affinities stand elsewhere. Activity calls are given as the source filed them. Unless noted, how the calls were made is not given here.

L-lactate dehydrogenase (Plasmodium falciparum (isolate CDC / Honduras)), sequence (Q27743 whole entry, looked up): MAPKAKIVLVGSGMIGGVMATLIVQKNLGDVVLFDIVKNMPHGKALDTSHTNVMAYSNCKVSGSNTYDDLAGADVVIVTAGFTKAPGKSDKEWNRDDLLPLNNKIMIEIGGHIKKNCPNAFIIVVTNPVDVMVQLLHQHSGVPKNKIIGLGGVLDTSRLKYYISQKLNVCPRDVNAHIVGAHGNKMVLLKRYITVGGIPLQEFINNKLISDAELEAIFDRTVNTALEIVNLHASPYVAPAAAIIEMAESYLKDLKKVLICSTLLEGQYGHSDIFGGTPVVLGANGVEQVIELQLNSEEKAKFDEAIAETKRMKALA
Plasmodium falciparum protein kinase 6 (PK6, PF3D7_1337100), sequence (Q8IDW1 1-305): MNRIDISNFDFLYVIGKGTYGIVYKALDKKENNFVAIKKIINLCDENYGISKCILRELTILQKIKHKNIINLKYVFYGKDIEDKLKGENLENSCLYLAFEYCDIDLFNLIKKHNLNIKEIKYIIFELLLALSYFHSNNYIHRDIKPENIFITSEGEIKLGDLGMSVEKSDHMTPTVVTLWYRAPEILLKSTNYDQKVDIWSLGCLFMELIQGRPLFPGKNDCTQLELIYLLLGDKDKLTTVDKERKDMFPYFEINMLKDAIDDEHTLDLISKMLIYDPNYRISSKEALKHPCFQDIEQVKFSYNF
Calcium-dependent protein kinase 1 (Plasmodium falciparum (isolate 3D7)), sequence (P62344 whole entry, looked up): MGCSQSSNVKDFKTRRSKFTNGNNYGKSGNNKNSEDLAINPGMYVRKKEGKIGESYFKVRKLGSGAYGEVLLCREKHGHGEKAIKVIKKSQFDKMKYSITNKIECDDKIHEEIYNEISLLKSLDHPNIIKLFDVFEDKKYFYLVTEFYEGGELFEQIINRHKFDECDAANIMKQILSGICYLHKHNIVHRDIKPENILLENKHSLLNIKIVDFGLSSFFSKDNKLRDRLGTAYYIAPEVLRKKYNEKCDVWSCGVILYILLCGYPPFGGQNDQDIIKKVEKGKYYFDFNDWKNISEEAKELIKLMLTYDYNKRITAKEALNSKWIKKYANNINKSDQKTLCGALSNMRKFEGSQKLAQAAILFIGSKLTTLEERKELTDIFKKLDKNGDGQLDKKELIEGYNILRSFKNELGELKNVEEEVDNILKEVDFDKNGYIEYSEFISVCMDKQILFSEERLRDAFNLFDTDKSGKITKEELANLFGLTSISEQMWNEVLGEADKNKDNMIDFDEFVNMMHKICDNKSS

Consider `Cc1nnc(NC(=O)c2cn(-c3ccccc3)nc2-c2ccccc2C)o1`, for which the growth inhibition is 87% (active) in assay [1] and 93% (active) in assay [4]. In addition, the inhibition in assay [2] was 37%; in assay [3], 1%. In addition, the result in assay [5], in assay [6], in assay [7] and in assay [8] was inactive.

For `Fc1ccc2nc(-c3ccc(-c4ccc(CNCC5CCCO5)cc4)s3)[nH]c2c1` (centres undefined), the growth inhibition in assay [1] was 99% (active); in assay [4] it was 100% (active). Also, the inhibition is 30% in assay [2] and -2% in assay [3]. Moreover, the result in assay [5], in assay [6], in assay [7] and in assay [8] was inactive.

On to `CCOC(=O)c1ccc(N=C2SC(=Cc3cc(Br)ccc3O)C(=O)N2C)cc1`, for which the growth inhibition in assay [1] was 96% (active); in assay [4], 99% (active). In addition, the inhibition was -3% in assay [2] and -2% in assay [3]. In addition, the outcome in assay [5], in assay [6], in assay [7] and in assay [8] was inactive.

What is called inhibition is the change of the read-out against control, counted positive when it falls.
